Here are results for 62 compounds from PubChem BioAssay AID1578 (Sanford-Burnham Center for Chemical Genomics, 2009).

The campaign covered roughly 290,000 compounds. About 3,000 (1%) were called active. Many of the other results were omitted from the sample, so actives are more common in it than they were. A number with no mark means an inactive call. Cut-off read from the data, not from the text of the source: active = inhibition mostly above about 36% (no sharp cut-off); inactive = mostly below about 34%.

A short description of the experiment: NOD1 signaling inhibitors, primary screen, cell-based, luminescence, uHTS (AID 1578).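 Note: HEK-293T reporter cells stimulated with the NOD1 agonist gamma-tri-DAP.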 The note with it: NOD1-driven NF-kB luciferase reporter cells, at 4 µM, active compounds read high.
What is called inhibition is the relative decrease from the control value, in per cent. On to `CC(C)[C@H](NC(=O)[C@@H]1CSC2c3ccccc3C(=O)N21)C(=O)NCc1ccncc1` (some centres not stated), for which the inhibition was -23.2%. As for `Cc1cc(C)c(S(=O)(=O)c2ccccc2)c(OC(=O)c2c(F)cccc2F)n1`, the figure is -38.9%. For `CC[n+]1c(/C=C/c2c[nH]c3ccccc23)ccc2cc(C)ccc21`, the inhibition is 79.9% (active). As for `C=CCN(CC=C)C(=O)c1ccc(OC2CCN(S(=O)(=O)N(C)C)CC2)cc1`, the figure is -27.3%. The figure for `C/C(=N\Nc1nc2ccccc2[nH]1)c1cc2ccccc2o1` is -21.6%; for `O=C(C1COc2ccccc2O1)N1CCCC1` (configuration not stated) it is 9.4%. As for `O=[N+]([O-])c1ccc(N=NN(CCO)CCO)cc1`, the inhibition is 6.1%. The figure for `O=C(NC1=NCCS1)c1cc(-c2cccc(Br)c2)nc2ccccc12` is -10.6%; for `COc1ccc(Oc2ccc(/C=N/NC(=O)c3cccnc3)cc2[N+](=O)[O-])cc1` it is -17.7%.

In the case of `COc1cc(/C=N/NS(=O)(=O)c2ccc(C)cc2)ccc1OCc1ccc(C(=O)O)cc1`, the inhibition was 18.4%. The figure for `Brc1ccc(-c2nc(-c3ccncc3)no2)cc1` is -20.7%; for `O=Cc1cn(CCC(=O)O)nc1-c1cccc2ccccc12` it is -38.4%. As for `CN(C)S(=O)(=O)Oc1ccccc1C(=O)Nc1cccc(C(F)(F)F)c1`, the figure is -19.2%; as for `CC(=O)Nc1ccc(S(=O)(=O)NCc2nc(-c3ccccc3)no2)cc1`, -7.6%.

Turning to `O=C(COc1ccc(Cl)cc1)Nc1ncc([N+](=O)[O-])s1`, the inhibition was 73.5% (active). Take `CCOC(=O)c1c(NC(=O)c2cccs2)sc2c1CCN(C(=O)OCC)C2`: the inhibition was 14%. The figure for `S=c1[nH]c(-c2ccccc2)cn1-c1ccccc1` is -7.1%. The figure for `CC(C)(C)c1ccc(C(=O)N2CCN(c3nc4ccccc4o3)CC2)cc1` is 28.1%; for `CC(C)C[C@H](NC(=O)c1nc[nH]c1C(=O)NCc1ccccc1)C(=O)OC(C)(C)C` it is -11.1%.

`Nc1cc(-c2cccc(Br)c2)nn1Cc1ccccc1`: the inhibition was -9.7%.

On to `Cc1cc(=O)oc2cc(OCC(=O)NC(Cc3c[nH]c4ccc(O)cc34)C(=O)O)c(Cl)cc12` (configuration not stated), for which the inhibition was -16.2%. `COC(=O)C1CCN(C(=O)C2CCC(=O)N(CCc3cccc(F)c3)C2)CC1` (configuration not stated): the inhibition was -26.6%. As for `O=C(/C=C/c1cccnc1)/C=C/c1cccnc1`, the figure is 49.7% (active); as for `Cc1ccc(C(=O)CSc2cc(C)nc(SCC(=O)c3ccccc3)n2)cc1`, 61.4%; as for `O=C(COC(=O)Cc1ccc(Br)cc1)NCc1ccc(F)cc1`, 48.2% (active). As for `CC(C)c1ccc(Nc2nc(Cl)nc(Cl)n2)cc1`, the figure is -33%; as for `c1ccc(-c2nnsc2-c2ccccc2)cc1`, 6.7%; as for `CCOc1ccccc1Nc1ncnc2ccc(Br)cc12`, -11.1%. Consider `COc1ccc(/C=N/NC(=O)C2C(C=C(Cl)Cl)C2(C)C)c(OC)c1` (configuration not stated), for which the inhibition was -24.6%. As for `COc1cc(C=Nc2cccc(C)c2)c(O)c([N+](=O)[O-])c1`, the inhibition is -20.1%. For `C=CC[n+]1c(-c2ccc(C)cc2)csc1Nc1c(C)n(C)n(-c2ccccc2)c1=O`, the inhibition was 8.4%. Regarding `C/C(=N\NC(=O)c1ccncc1)c1ccc(NC(=O)c2ccc(Cl)cc2)cc1`, the inhibition is 7%. For the compound `COCCN(C(=O)CCC(=O)Nc1cc(C)on1)C(C(=O)NC1CCCC1)c1ccccc1C` (configuration not stated), the inhibition was -13.7%. The figure for `CN(/N=C/c1cc(Cl)ccc1O)C1=NS(=O)(=O)c2ccccc21` is 30.8% (active); for `COc1ccc(OC)c(NC(=O)C2CCN(c3ncccn3)CC2)c1` it is -1.7%.

Take `c1ccc(CSc2nnc(Cc3ccccn3)o2)cc1`: the inhibition is -32.5%. For `Cc1[nH]n(-c2ccccc2)c(=O)c1C(=O)c1ccccc1`, the inhibition is -3.5%. As for `O=C(O)c1ccc(S(=O)(=O)NCC2CCCCC2)cc1`, the figure is -9.7%; as for `COc1cccc(OCc2cc(C(=O)N(C)C3CC(C)(C)NC(C)(C)C3)no2)c1`, -22.6%; as for `CCOC(=O)N1CCN(C(=S)Nc2ccc3nc(N4CCN(CC)CC4)cc(C)c3c2)CC1`, -21%. As for `COc1cc2ccc(=O)oc2c(CC=C(C)C)c1OC`, the figure is -5.1%; as for `CNC(=O)Cc1csc2ccc(C)cc12`, 41.4% (active). `COc1cc(OC)cc(C(=O)Nc2ccc(S(=O)(=O)N3CCOCC3)cc2)c1`: the inhibition is -9.3%. The figure for `O=C1c2ccccc2C(=O)N1c1ncc(Cc2ccc(Cl)cc2)s1` is 25.4%. As for `COC(=O)CCCCC1SCC2NC(=O)NC21O` (configuration not stated), the figure is -2.5%. The figure for `CN(CC1CCN(CCc2cccc(C(F)(F)F)c2)CC1)C(=O)c1ccc(F)cc1` is 18.5%.

For `Oc1ccc(C[C@@H]2CNC(=S)N2CCCCC2CCCCC2)cc1`, the inhibition is -30.3%. The figure for `CC1=C(C)C(=O)C(N2CCOCC2)=CC1=O` is -11.2%; for `O=C(CN1C(=O)c2ccccc2S1(=O)=O)c1ccccc1` it is -2.1%; for `O=C(NCC1CCCO1)c1ccc(Oc2ccc([N+](=O)[O-])cc2Cl)cc1` (configuration not stated) it is 13.6%. The figure for `O=c1ccc(Cl)n[nH]1` is 61.4% (active); for `CCc1nc(SCC(=O)Nc2ccccc2C(=O)OC)n[nH]1` it is -16.5%.

On to `Cc1nc2ccccn2c1-c1ccnc(SCc2ccc(Cl)cc2)n1`, for which the inhibition was 37.7% (active). On to `FC(F)(F)Oc1ccc(NC(=S)Nc2ccccc2N2CCOCC2)cc1`, for which the inhibition was 4.5%. As for `CCC(NC(=O)NNC(=O)c1ccncc1)(C(F)(F)F)C(F)(F)F`, the figure is -3.5%; as for `O=C(O)CSc1c(-c2ccccc2)c2cc(Cl)ccc2[nH]c1=O`, -28.5%.

As for `CN1C(=O)C2(C(C#N)=C(N)N(c3cc(Cl)cc(Cl)c3)C3=C2C(=O)CC(C)(C)C3)c2ccccc21` (configuration not stated), the inhibition is -0.6%. The figure for `O=C(NNC1=Nc2ccccc2SC1)c1ccccc1F` is 1.9%; for `COc1cc2[nH]c(=O)n(CCC(=O)NCc3cccnc3)c(=O)c2cc1OC` it is -17.4%; for `CCOC(=O)c1cnc2ccc(OC)cc2c1NCc1ccccc1` it is 3.2%. Turning to `Cc1ccc(S(=O)(=O)Nc2nc3ccccc3nc2N2CCN(c3ccccc3F)CC2)cc1`, the inhibition was 5.2%. The figure for `Cc1ccc(CC(=O)Nc2ncc([N+](=O)[O-])s2)cc1` is -37.4%.
